The structures appear in SMILES notation. Active and inactive are the calls of the source. How the source made its calls: active means hit-call score of the fitted dose curve at least 0.9, where 1 is the maximum; inactive means score below 0.9.

The nature of this experiment: ATG_CMV_CIS: Attagene CIS-FACTORIAL HepG2 Assay for human CMV (Internal Marker) (AID 2282928).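 Further: endpoint acts as a background internal control marker rather than a target.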 Conditions: HepG2 CMV promoter reporter, transcription factor profiling; actives raise or lower the signal. Summed up: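 24 h chemical treatment, HepG2 with transient multi-reporter transfection; RNA → oligo(dT) RT → PCR → 6-FAM extension → HpaI digest → CE fluorescence. Bidirectional fit, DMSO negative control.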
For the compound `CCOS(=O)(=O)OCC`, the outcome was inactive.
Regarding `ClC(Cl)(Cl)c1ccccc1`, the call was inactive.
For the compound `CC(C)(C)N(NC(=O)c1ccc(Cl)cc1)C(=O)c1ccccc1`, the call was inactive.
For `CCN(CC)c1ccccc1`, the outcome was inactive.
Regarding `CCCCN(CCCC)SN(C)C(=O)Oc1cccc2c1OC(C)(C)C2`, the result was inactive.
With `CCOP(=S)(OCC)SCSCC`, the result was inactive.
Still for that read-out and setting: with `CCCCCCCc1ccc(O)cc1` the entry was “inactive”; with `O=C(O)C=CC(F)(C(F)(F)F)C(F)(F)F`, “inactive”; with `CC(Cc1ccc(OCC(=O)O)cc1)NCC(O)c1csc(C(F)(F)F)n1` (stereo unspecified), “inactive”.
By AC50 is commonly meant the concentration giving half of the maximal activity seen. For the compound `CCC(C)(C)c1ccc(O)cc1`, the AC50 was 49 µM (active).
For `O=S(=O)(F)C(F)(F)C(F)(F)C(F)(F)C(F)(F)C(F)(F)C(F)(F)C(F)(F)C(F)(F)F`, the compound was called inactive.
For the compound `N#Cc1c(-c2ccc(Cl)cc2)[nH]c(C(F)(F)F)c1Br`, the AC50 is 3.01 µM (active).
For `O=P(Oc1ccccc1)(Oc1ccccc1)Oc1ccccc1`, the call was inactive.
Same read-out and setting: the entry for `O=[N+]([O-])c1ccc(Cl)c(Cl)c1` is “inactive”; for `C/C(=N\NC(=O)Nc1cc(F)cc(F)c1)c1ncccc1C(=O)O` it is “inactive”.
Still for that read-out and setting: with `Nc1ccc(Cl)cc1` the entry was “inactive”.
As for `CC(O)C#N` (stereo unspecified), the compound was classed as inactive.
Turning to `C=C(C)C(=O)OCC1CO1` (stereo unspecified), the compound was classed as inactive.
Still for that read-out and setting: the entry for `CCCCN(CC)C(=O)SCCC` is “inactive”.
`CCCCN(CCCC)N=O`: the compound was called inactive.
Same read-out and setting: with `ClC(Cl)c1ccccc1` the entry was “inactive”; with `c1ccc2c(c1)sc1ccccc12`, “inactive”; with `Cc1ccc([N+](=O)[O-])cc1C`, “inactive”.
Same read-out and setting: with `CCC1(c2ccccc2)C(=O)N=C(O)NC1=O` (stereo unspecified) the entry was “inactive”; with `OCC(F)(F)OC(F)(F)C(F)(F)OC(F)(F)CO`, “inactive”.
On to `CCOP(=S)(Oc1ccc([N+](=O)[O-])cc1)c1ccccc1` (stereo unspecified), for which the result was inactive.

The record behind these values is PubChem BioAssay (EPA / NIEHS).
